Screening results deposited in PubChem BioAssay by several laboratories.
WT yeast gro inh – growth inhibition of WT yeast, mitochondrial fusion screen | AID 1362 | inhibition, % at 10 µM | mitochondrial fusion phenotypic screen, WT strain | 190,000 compounds, 2.1% hits; in the data active = inhibition above about 58%; tested in S. cerevisiae
Lmaj promast – Leishmania major promastigote growth inhibition; inhibition, % at 10 µM; Leishmania major promastigotes, resazurin fluorescence viability; 200,000 compounds, 9% hits; in the data active = inhibition above about 50%;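 also: promastigotes grown with compound for 44 hours at 28 °C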
ROMK primary – human ROMK K+ channel modulation, primary screen. Tet-inducible ROMK, thallium flux fluorescence; actives lie on both sides. B-score at 10 µM. 130,000 compounds, 2% hits;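 active = signal ratio slope over the read window, or its plate-corrected B-score, at least 3 SD from the plate mean, either direction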;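 also: B-score of the F/F0 ratio slope over 7 to 12 s after thallium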
Target sequence (P48048 whole entry, looked up): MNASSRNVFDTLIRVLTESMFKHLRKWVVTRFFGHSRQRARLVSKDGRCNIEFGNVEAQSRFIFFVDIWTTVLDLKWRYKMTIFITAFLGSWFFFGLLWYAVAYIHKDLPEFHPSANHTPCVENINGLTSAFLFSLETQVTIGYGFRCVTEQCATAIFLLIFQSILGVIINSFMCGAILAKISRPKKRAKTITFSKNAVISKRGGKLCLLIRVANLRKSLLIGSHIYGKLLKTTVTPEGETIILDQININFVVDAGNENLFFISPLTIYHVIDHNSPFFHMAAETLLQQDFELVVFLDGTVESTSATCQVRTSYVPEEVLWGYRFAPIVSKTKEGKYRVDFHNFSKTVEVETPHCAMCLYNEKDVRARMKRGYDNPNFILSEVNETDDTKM
INS promoter inh – TRM-6 insulin promoter activity inhibition; TRM-6 cells (human fetal islet line), insulin promoter-eGFP reporter, imaging; reporter expression induced with tamoxifen; inhibition, % at 2 µM; 130,000 compounds, 0.9% hits;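 active = inhibition above the mean plus 3 SD, with well images judged a real hit on visual review, cut at about 60% in these data, passing the limit was not always enough; inconclusive = inhibition over the cutoff but images rejected on review; inactive = inhibition not above the cutoff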
Insulin prom up – MIN6 insulin promoter up-regulation; 190,000 compounds, 0.3% hits; z-score at 5 µM; MIN6 insulin promoter-GFP reporter, high-content imaging; active compounds read high;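 active = z-score above 3 at 5 µM with at least 500 cells counted in the well; inconclusive = wells under 500 cells, flagged as cytotoxic or low count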
Cl transport mod – modulates chloride dependent transport by human KCC2; KCC2 cells, thallium flux FluoZin-2 fluorescence; B-score of Tl+ flux slope (higher = more flux/activation; lower = inhibition) at 10 µM; 190,000 compounds, 2.2% hits; Q9H2X9;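 active = thallium flux slope and its plate-corrected score both differing from the plate sample mean at a set confidence after two filtering rounds, in either direction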;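 also: slope of fluorescence scaled to starting intensity during 10 to 20 s after thallium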
KCC2 sec1 – confirmation of human KCC2 transport modulators | shares compounds with Cl transport mod | HEK293-KCC2, thallium flux, FluoZin2 fluorescence; active compounds read high | normalised thallium flux (F/F0 slope) at 10 µM | 3,700 compounds, 15% hits | AID 1713;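 active = thallium flux slope above the same plate's solvent-only control mean plus 3 SD; inconclusive = the two replicate wells disagree; inactive = no significant difference from solvent-only control wells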
KCC2 bumet counter – thallium flux despite bumetanide block in KCC2 cells, secondary assay 3. shares compounds with Cl transport mod. HEK293-KCC2 + bumetanide/ouabain, thallium flux FluoZin2; active compounds read high. normalized thallium flux at 10 µM. 3,700 compounds, 49% hits. AID 1714;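 active = thallium entry rate above the same plate's blocked-transporter control wells by more than 3 SD; inconclusive = the two repeat wells disagree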;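 also: raw slope of fluorescence over initial fluorescence between 10 and 20 s after thallium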
KCC2 secondary2 – confirmation of human KCC2 transport modulators; 3,700 compounds, 23% hits; shares compounds with Cl transport mod; normalized thallium flux at 10 µM; HEK293-KCC2, thallium flux FluoZin2 fluorescence; actives lie on both sides; F/F0 rise rate, 10–20 s post-thallium;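 active = thallium flux slope more than 3 SD above or below the plate's solvent-only control mean, mostly below; inconclusive = the two repeat wells disagreed; inactive = no significant shift from solvent-only controls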;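 also: raw slope with 0.1% DMSO as baseline and bumetanide as block control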
HEK293 Tl flux – parental HEK flux effect, counter-screen; shares compounds with Cl transport mod; HEK293 parental cells, thallium flux FluoZin2, ouabain; baseline-ratio fluorescence slope, 10–20 s after thallium; thallium flux rate (normalised fluorescence) at 10 µM; 3,700 compounds, 46% hits; AID 1716;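 active = thallium flux rate significantly above the same plate's solvent-only control wells, beyond their mean plus 3 SD; inconclusive = the two replicate wells gave conflicting results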
KCC2 retest ouab – modulates human KCC2 on retest with ouabain. raw Tl+ flux slope (below DMSO = inhibition, above = activation) at 10 µM. AID 1717. HEK293-KCC2, thallium flux FluoZin2 fluorescence; bidirectional: low = inhibitor, high = activator. shares compounds with Cl transport mod. 3,700 compounds, 48% hits;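 active = thallium flux slope beyond 3 SD from same-plate DMSO control mean in most replicates, usually higher, sometimes lower; inconclusive = repeat tests gave conflicting results; inactive = no significant difference from controls in most replicates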;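 also: slope of initial-normalized fluorescence between seconds 10 and 20 after thallium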
HEK counter2 – acts in parental HEK cells, second KCC2 counter-screen; 3,700 compounds, 33% hits; thallium flux slope at 10 µM; HEK293 parental, thallium flux FluoZin-2 fluorescence slope; AID 1718; shares compounds with Cl transport mod;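 active = thallium flux slope above the same plate's solvent-control mean plus 3 SD in both duplicate wells; inconclusive = duplicate wells that disagreed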;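 also: run without ouabain in cells lacking the KCC2 cotransporter; slope of fluorescence scaled to its starting value between 10 and 20 s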
* hit, by the source's call. Hits are enriched below; roughly 12% of the tested compounds scored in any of these assays.

Results for Cc1ccc(-n2cc(-c3ccc([N+](=O)[O-])cc3)[nH]c2=S)c(C)c1 ?
WT yeast gro inh: -13; Lmaj promast: 8; ROMK primary: 0.91; Insulin prom up: -6.2; Cl transport mod: 26*; KCC2 sec1: inconclusive; KCC2 bumet counter: 0.099*; KCC2 secondary2: 0.077*; HEK293 Tl flux: 0.086*; KCC2 retest ouab: 0.081*; HEK counter2: 0.055*

What do the screens show for `C=CCNC(=S)NC(=O)c1csc([N+](=O)[O-])c1`?
Insulin prom up: 0.38; Cl transport mod: 5.9*; KCC2 sec1: 0.0092; KCC2 bumet counter: 0.02*; KCC2 secondary2: 0.03; HEK293 Tl flux: 0.0097*; KCC2 retest ouab: inconclusive; HEK counter2: 0.0097

What do the screens show for `O=P(CCN1CCCCC1)(c1ccccc1)c1ccccc1`?
WT yeast gro inh: 0; Lmaj promast: -3; ROMK primary: 1.4; INS promoter inh: -31; Insulin prom up: -0.73; Cl transport mod: -17*; KCC2 sec1: 0.0066; KCC2 bumet counter: 0.005; KCC2 secondary2: 0.028; HEK293 Tl flux: 0.0078; KCC2 retest ouab: 0.018; HEK counter2: 0.012

How did Cc1c(N(C)C(=O)C2CCCN2S(=O)(=O)c2ccccc2)c(=O)n(-c2ccccc2)n1C (stereo not given) do in these assays?
WT yeast gro inh: 3; Lmaj promast: -1; ROMK primary: 0.1; INS promoter inh: -9; Insulin prom up: 0.72

What do the screens show for `N#CC1=C(N)N=C(SCc2ccccc2)C(C(N)=O)C12CCCCC2` (stereo not given)?
WT yeast gro inh: 0; Lmaj promast: 7; INS promoter inh: 19; Insulin prom up: 0.71; Cl transport mod: -5.5*; KCC2 sec1: 0.007; KCC2 bumet counter: 0.0094*; KCC2 secondary2: inconclusive; HEK293 Tl flux: 0.0076; KCC2 retest ouab: 0.014*; HEK counter2: 0.01

What do the screens show for `Cc1ccccc1N1C(=O)c2ccccc2C1Nc1cccnc1` (stereo not given)?
WT yeast gro inh: -1; Lmaj promast: 12; Insulin prom up: -1.5; Cl transport mod: -0.3

How did CCOC(=O)Cc1csc(NC(=S)NC(=O)c2ccc([N+](=O)[O-])cc2)n1 do in these assays?
WT yeast gro inh: 3; Lmaj promast: 75*; ROMK primary: -0.95; INS promoter inh: -18; Insulin prom up: 0.19; Cl transport mod: 9.8*; KCC2 sec1: 0.016*; KCC2 bumet counter: 0.036*; KCC2 secondary2: 0.033; HEK293 Tl flux: 0.025*; KCC2 retest ouab: 0.041*; HEK counter2: 0.012

What do the screens show for `O=C1OCCC1Sc1nc2ccccc2c(=O)n1Cc1ccc(F)cc1` (stereo not given)?
WT yeast gro inh: 5; Lmaj promast: -7; ROMK primary: 0.13; INS promoter inh: 21; Insulin prom up: 1.6; Cl transport mod: 39*; KCC2 sec1: 0.025*; KCC2 bumet counter: 0.14*; KCC2 secondary2: inconclusive; HEK293 Tl flux: 0.062*; KCC2 retest ouab: 0.097*; HEK counter2: 0.033*

Results for COC(=O)CCN(C(=O)c1ccc(Cl)c([N+](=O)[O-])c1)c1ccccn1 ?
ROMK primary: -0.27; Insulin prom up: -0.3; Cl transport mod: 0.032

What do the screens show for `O=C(Nc1nnc(-c2cccs2)o1)c1ccc(S(=O)(=O)N2CCOCC2)cc1`?
WT yeast gro inh: -5; Lmaj promast: 28; ROMK primary: 0.085; INS promoter inh: -6; Insulin prom up: -0.43; Cl transport mod: -1.4

Results for O=C(N/N=C/c1ccccn1)c1sc2ccccc2c1Cl ?
Insulin prom up: 0.64; Cl transport mod: 153*; KCC2 sec1: 0.0091*; KCC2 bumet counter: 0.11*; KCC2 secondary2: 0.054*; HEK293 Tl flux: 0.1*; KCC2 retest ouab: 0.089*; HEK counter2: 0.082*

What do the screens show for `Cn1cc(SCC(=O)N2CCN(c3ccccc3)CC2)c2ccccc21`?
WT yeast gro inh: -3; Lmaj promast: 0; Insulin prom up: -0.08; Cl transport mod: -5.2*; KCC2 sec1: 0.0063; KCC2 bumet counter: 0.005; KCC2 secondary2: 0.023*; HEK293 Tl flux: 0.0069; KCC2 retest ouab: 0.014*; HEK counter2: 0.0095

What do the screens show for `CSc1ccccc1NC(=S)Nc1ccc(S(N)(=O)=O)cc1`?
WT yeast gro inh: 11; Lmaj promast: 2; ROMK primary: 0.045; Cl transport mod: 3*; KCC2 sec1: 0.0075; KCC2 bumet counter: 0.0075*; KCC2 secondary2: 0.033; HEK293 Tl flux: 0.0096*; KCC2 retest ouab: inconclusive; HEK counter2: inconclusive

What do the screens show for `O=C(CNC(=O)c1ccco1)OCc1cccc(Cl)c1`?
WT yeast gro inh: 14; Lmaj promast: -7; Insulin prom up: 0.71; Cl transport mod: -0.29

How did Cc1nn(C)c(C(=O)Nc2ccn(Cc3c(F)c(F)cc(F)c3F)n2)c1[N+](=O)[O-] do in these assays?
WT yeast gro inh: 11; Lmaj promast: 4; ROMK primary: -0.61; INS promoter inh: 36; Insulin prom up: 0.48; Cl transport mod: -1.4

How did CCCS(=O)(=O)N1CCC(C(=O)N2CCC(Cc3ccccc3)CC2)CC1 do in these assays?
WT yeast gro inh: 1; Lmaj promast: -2; ROMK primary: 0.65; INS promoter inh: 69; Insulin prom up: 0; KCC2 sec1: 0.0076; KCC2 bumet counter: 0.0066; KCC2 secondary2: 0.029; HEK293 Tl flux: 0.0075; KCC2 retest ouab: 0.028*; HEK counter2: 0.01

Results for COc1ccc(OCC(=O)NNC(=O)c2cc3ccccc3o2)cc1 ?
WT yeast gro inh: 3; Lmaj promast: -13; ROMK primary: -0.35; INS promoter inh: -4; Insulin prom up: 0.04; Cl transport mod: 5.1*; KCC2 sec1: 0.013*; KCC2 bumet counter: 0.017*; KCC2 secondary2: 0.032; HEK293 Tl flux: inconclusive; KCC2 retest ouab: inconclusive; HEK counter2: 0.013
